# Measured values taken from PubChem BioAssay.
# Potency and affinity values are given separately. Calls of active or inactive are those of the source. Entries that show only a call come without a potency. Unless noted, no cut-off is given here; in the data, nearly all actives have IC50 up to about 0.98 µM.
# Biological target: Calcium-dependent protein kinase 1 (Plasmodium falciparum (isolate 3D7)) (UniProt P62344)
# Assay: PfCDPK1 kinase inhibitors, biochemical, TCAMS library (AID 1159585);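 note: inhibitors leave more ATP so luminescence rises with inhibition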
# Settings: recombinant PfCDPK1, Kinase-Glo ATP depletion luminescence
# Sequence of Calcium-dependent protein kinase 1 (Plasmodium falciparum (isolate 3D7)) (P62344 whole entry, looked up): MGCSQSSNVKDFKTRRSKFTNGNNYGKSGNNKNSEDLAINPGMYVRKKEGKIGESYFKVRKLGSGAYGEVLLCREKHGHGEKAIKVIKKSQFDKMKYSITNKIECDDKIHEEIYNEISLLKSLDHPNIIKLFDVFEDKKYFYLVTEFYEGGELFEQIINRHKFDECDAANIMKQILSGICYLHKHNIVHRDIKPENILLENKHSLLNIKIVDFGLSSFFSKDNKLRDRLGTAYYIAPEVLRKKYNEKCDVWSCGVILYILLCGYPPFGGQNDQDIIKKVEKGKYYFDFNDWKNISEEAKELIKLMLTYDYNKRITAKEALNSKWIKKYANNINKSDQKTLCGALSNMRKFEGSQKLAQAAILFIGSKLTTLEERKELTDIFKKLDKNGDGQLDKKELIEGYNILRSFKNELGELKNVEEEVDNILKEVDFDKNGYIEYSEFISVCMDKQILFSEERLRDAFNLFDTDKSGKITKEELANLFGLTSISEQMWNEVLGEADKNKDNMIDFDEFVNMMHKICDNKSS
row,SMILES,outcome
1,Cc1cc(=O)[nH]c(/N=C(/N)NOCCCc2ccccc2)n1,inactive
2,NCCC(=O)Nc1ccc(-c2cnc3[nH]cc(-c4ccc(C(=O)O)cc4)c3c2)cn1,inactive
3,Cc1nc(N)nc(N)c1-c1ccc(Br)c([N+](=O)[O-])c1,inactive
4,O=[N+]([O-])c1ccccc1C=NNc1ccnc2cc(Cl)ccc12,inactive
5,Cc1cc(F)ccc1[C@H]1CNCCN1C(=O)N(C)C(C)(C)c1cc(C(F)(F)F)cc(C(F)(F)F)c1,inactive
6,CN1CCC(NCc2ccc(S(=O)(=O)Nc3ccc(Oc4cccc(Cl)c4)cc3)cc2)CC1,inactive
7,Cc1cc(N[C@@H](Cc2ccccc2)C(=O)NCc2cccs2)nc(NCCc2ccc(F)cc2)n1,inactive
8,COc1ccc([N+](=O)[O-])cc1N(Cc1ccccc1-c1ccccc1)S(=O)(=O)c1ccc(C(F)(F)F)cc1,inactive
9,O=C(Nc1ccc(CCN2CCC(c3nc(COCC(F)(F)F)c(-c4ccccc4)o3)CC2)cc1)c1ccc(F)cc1,inactive
10,CCCNCc1ccc(-c2ccc(CN(C(=O)c3nn(-c4ccccc4)nc3C)C3CCOCC3)cc2)nc1,inactive
11,CN(C)CCOc1cc(NC(=O)Nc2ccc(-c3ccccc3)cc2)ccc1I,inactive
12,CN1CCN(Cc2cccc(-c3ccc4c(Nc5ccc(Oc6ccccc6)cc5)ccnc4c3)c2)CC1,inactive
13,CN1CCN(c2ccc3nccc(CCN4CCC(NCc5ccc6c(n5)NC(=O)CO6)CC4)c3n2)CC1,inactive
14,CCCCCCN1CCCN(Cc2ccc(C(=O)Nc3ccc(C(C)C)cc3)cc2)CC1,inactive
15,CCOC(=O)c1c(C)n(-c2ccccc2)c2ccc(OC(=O)c3ccc(S(=O)(=O)N(CC)CC)cc3)cc12,inactive
16,CCCCNC(=O)[C@@H](NC(=O)c1ccc(O)c(-c2ccc(Cl)c(Cl)c2)c1)C(C)C,inactive
17,O=C(Cn1c(CCc2cccc(F)c2F)cc(=O)c2cccnc21)N(CCCn1ccnc1)Cc1ccc(-c2ccc(C(F)(F)F)cc2)cc1,inactive
18,CS(=O)(=O)n1c(CN2CCN(c3ncc(C(F)(F)F)cc3Cl)CC2)nc2ccccc21,inactive
19,CCOc1cc(C(=O)NC2CCN(Cc3ccccc3)C2)ccc1-c1nc2ccc(Cl)cc2[nH]1 (stereo not given),inactive
20,OC(CNCc1ccccc1OCc1ccccc1)c1cc(Br)cs1 (stereo not given),inactive

row,SMILES,outcome
1,Cc1nc2nc(N)nc(N)c2c(C)c1Cc1ccccc1,inactive
2,Cc1cnc(CS(=O)c2nc3ccc(C(F)(F)F)cc3[nH]2)cc1OCc1ccccc1 (stereo not given),inactive
3,N#Cc1ccc(-c2ccc(C(=O)Nc3ccc4c(c3)CCN(C3CCC3)CC4)nc2)cn1,inactive
4,C[C@@H](CC1CCCCC1)OC(=O)N(C)[C@H]1CCN(C#N)C1,inactive
5,O=C(Cc1cccc(Cl)c1)N1CCc2cc3nccc(N4CCN5CCC[C@H]5C4)c3cc21,inactive
6,O=C(Nc1ccc(C(=O)N2CCN(CCN3CCN(c4cccc(C(F)(F)F)c4)CC3)CC2)cc1)c1cc(Cl)cc(Cl)c1,inactive
7,COc1ccc(NC(=O)Nc2cccc(-c3ccncc3)c2)cc1N1CCN(C)CC1,inactive
8,O=C(/C=C/c1ccc(Cl)c(Cl)c1)NCCCCN1CCCN(C(=O)Nc2ccc(F)c(Cl)c2)CC1,inactive
9,CS(=O)(=O)Nc1ccc2[nH]cc(C3CCN(CC(O)C4CCN(C(=O)/C=C/c5ccc(Cl)c(Cl)c5)CC4)CC3)c2c1 (stereo not given),inactive
10,CCCCCC1c2[nH]c3ccccc3c2CCN1C(=O)OCc1ccccc1 (stereo not given),inactive
11,O=C(NCCCCN1CCC(c2c[nH]c3ccc(-c4ccccc4)cc23)CC1)c1ccc(-c2ccccc2)cc1,inactive
12,O=C(NCc1ccc2c(c1)OCO2)c1nn(CCN2CCC(N3CCCC3)CC2)cc1-c1ccc(Cl)c(Cl)c1,inactive
13,CN1CCN(CCCCCCNc2c3ccccc3nc3ccccc23)CC1,inactive
14,CCN(CC)CCOC(=O)c1ccc(NC(=O)c2cn(-c3ccccc3)nc2-c2cccs2)cc1,inactive
15,CCN(CC)CCN(Cc1ccc(-c2ccc(C(F)(F)F)cc2)cc1)C(=O)CN1C(CCc2cccc(F)c2F)=NS(=O)(=O)c2ccccc21,inactive
16,CCN(CC)CCOc1ccc(N(Cc2ccc(C(C)(C)C)cc2)C(=O)c2ccc(Cc3ccccc3)cc2)cc1OC,inactive
17,Cc1cc(-c2nc3ccc(C(=N)N)cc3[nH]2)c(C)cc1-c1nc2ccc(C(=N)N)cc2[nH]1,inactive
18,O=C(Nc1ccc(Cl)cc1)Nc1cccc(-c2cc(CNCCc3ccccc3)oc2-c2ccncc2)c1,inactive
19,Cc1cc(O)c2c(c1)OC(C)(C)C=C2C1=CCN(Cc2ccccc2)CC1,inactive
20,O=S(=O)(c1ccc(OCc2ccc(Cl)cc2)cc1)c1cc2c(cc1O)CCN(C1CCC1)CC2,inactive

# Biological target: Plasmodium falciparum protein kinase 6 (PK6, PF3D7_1337100) (UniProt Q8IDW1)
# Sequence (Q8IDW1 1-305): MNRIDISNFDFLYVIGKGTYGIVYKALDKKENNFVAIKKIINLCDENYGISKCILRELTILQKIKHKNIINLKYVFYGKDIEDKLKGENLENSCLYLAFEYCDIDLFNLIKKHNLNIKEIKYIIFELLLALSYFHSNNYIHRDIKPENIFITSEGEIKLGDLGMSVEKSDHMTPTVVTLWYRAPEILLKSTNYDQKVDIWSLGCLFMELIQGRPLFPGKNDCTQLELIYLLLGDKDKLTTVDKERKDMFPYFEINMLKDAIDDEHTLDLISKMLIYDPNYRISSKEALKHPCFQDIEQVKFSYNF
# Assay: PfPK6 kinase inhibitors, biochemical, TCAMS library (AID 1159586; call rule not given here)
# Settings: recombinant PfPK6, Kinase-Glo ATP depletion luminescence
row,SMILES,outcome
1,Cc1cc(=O)[nH]c(/N=C(/N)NOCCCc2ccccc2)n1,inactive
2,NCCC(=O)Nc1ccc(-c2cnc3[nH]cc(-c4ccc(C(=O)O)cc4)c3c2)cn1,inactive
3,Cc1nc(N)nc(N)c1-c1ccc(Br)c([N+](=O)[O-])c1,inactive
4,O=[N+]([O-])c1ccccc1C=NNc1ccnc2cc(Cl)ccc12,inactive
5,Cc1cc(F)ccc1[C@H]1CNCCN1C(=O)N(C)C(C)(C)c1cc(C(F)(F)F)cc(C(F)(F)F)c1,inactive
6,CN1CCC(NCc2ccc(S(=O)(=O)Nc3ccc(Oc4cccc(Cl)c4)cc3)cc2)CC1,inactive
7,Cc1cc(N[C@@H](Cc2ccccc2)C(=O)NCc2cccs2)nc(NCCc2ccc(F)cc2)n1,inactive
8,COc1ccc([N+](=O)[O-])cc1N(Cc1ccccc1-c1ccccc1)S(=O)(=O)c1ccc(C(F)(F)F)cc1,inactive
9,O=C(Nc1ccc(CCN2CCC(c3nc(COCC(F)(F)F)c(-c4ccccc4)o3)CC2)cc1)c1ccc(F)cc1,inactive
10,CCCNCc1ccc(-c2ccc(CN(C(=O)c3nn(-c4ccccc4)nc3C)C3CCOCC3)cc2)nc1,inactive
11,CN(C)CCOc1cc(NC(=O)Nc2ccc(-c3ccccc3)cc2)ccc1I,inactive
12,CN1CCN(Cc2cccc(-c3ccc4c(Nc5ccc(Oc6ccccc6)cc5)ccnc4c3)c2)CC1,inactive
13,CN1CCN(c2ccc3nccc(CCN4CCC(NCc5ccc6c(n5)NC(=O)CO6)CC4)c3n2)CC1,inactive
14,CCCCCCN1CCCN(Cc2ccc(C(=O)Nc3ccc(C(C)C)cc3)cc2)CC1,inactive
15,CCOC(=O)c1c(C)n(-c2ccccc2)c2ccc(OC(=O)c3ccc(S(=O)(=O)N(CC)CC)cc3)cc12,inactive
16,CCCCNC(=O)[C@@H](NC(=O)c1ccc(O)c(-c2ccc(Cl)c(Cl)c2)c1)C(C)C,inactive
17,O=C(Cn1c(CCc2cccc(F)c2F)cc(=O)c2cccnc21)N(CCCn1ccnc1)Cc1ccc(-c2ccc(C(F)(F)F)cc2)cc1,inactive
18,CS(=O)(=O)n1c(CN2CCN(c3ncc(C(F)(F)F)cc3Cl)CC2)nc2ccccc21,inactive
19,CCOc1cc(C(=O)NC2CCN(Cc3ccccc3)C2)ccc1-c1nc2ccc(Cl)cc2[nH]1 (stereo not given),inactive
20,OC(CNCc1ccccc1OCc1ccccc1)c1cc(Br)cs1 (stereo not given),inactive

row,SMILES,outcome
1,Cc1nc2nc(N)nc(N)c2c(C)c1Cc1ccccc1,inactive
2,Cc1cnc(CS(=O)c2nc3ccc(C(F)(F)F)cc3[nH]2)cc1OCc1ccccc1 (stereo not given),inactive
3,N#Cc1ccc(-c2ccc(C(=O)Nc3ccc4c(c3)CCN(C3CCC3)CC4)nc2)cn1,inactive
4,C[C@@H](CC1CCCCC1)OC(=O)N(C)[C@H]1CCN(C#N)C1,inactive
5,O=C(Cc1cccc(Cl)c1)N1CCc2cc3nccc(N4CCN5CCC[C@H]5C4)c3cc21,inactive
6,O=C(Nc1ccc(C(=O)N2CCN(CCN3CCN(c4cccc(C(F)(F)F)c4)CC3)CC2)cc1)c1cc(Cl)cc(Cl)c1,inactive
7,COc1ccc(NC(=O)Nc2cccc(-c3ccncc3)c2)cc1N1CCN(C)CC1,inactive
8,O=C(/C=C/c1ccc(Cl)c(Cl)c1)NCCCCN1CCCN(C(=O)Nc2ccc(F)c(Cl)c2)CC1,inactive
9,CS(=O)(=O)Nc1ccc2[nH]cc(C3CCN(CC(O)C4CCN(C(=O)/C=C/c5ccc(Cl)c(Cl)c5)CC4)CC3)c2c1 (stereo not given),inactive
10,CCCCCC1c2[nH]c3ccccc3c2CCN1C(=O)OCc1ccccc1 (stereo not given),inactive
11,O=C(NCCCCN1CCC(c2c[nH]c3ccc(-c4ccccc4)cc23)CC1)c1ccc(-c2ccccc2)cc1,inactive
12,O=C(NCc1ccc2c(c1)OCO2)c1nn(CCN2CCC(N3CCCC3)CC2)cc1-c1ccc(Cl)c(Cl)c1,inactive
13,CN1CCN(CCCCCCNc2c3ccccc3nc3ccccc23)CC1,inactive
14,CCN(CC)CCOC(=O)c1ccc(NC(=O)c2cn(-c3ccccc3)nc2-c2cccs2)cc1,inactive
15,CCN(CC)CCN(Cc1ccc(-c2ccc(C(F)(F)F)cc2)cc1)C(=O)CN1C(CCc2cccc(F)c2F)=NS(=O)(=O)c2ccccc21,inactive
16,CCN(CC)CCOc1ccc(N(Cc2ccc(C(C)(C)C)cc2)C(=O)c2ccc(Cc3ccccc3)cc2)cc1OC,inactive
17,Cc1cc(-c2nc3ccc(C(=N)N)cc3[nH]2)c(C)cc1-c1nc2ccc(C(=N)N)cc2[nH]1,inactive
18,O=C(Nc1ccc(Cl)cc1)Nc1cccc(-c2cc(CNCCc3ccccc3)oc2-c2ccncc2)c1,inactive
19,Cc1cc(O)c2c(c1)OC(C)(C)C=C2C1=CCN(Cc2ccccc2)CC1,inactive
20,O=S(=O)(c1ccc(OCc2ccc(Cl)cc2)cc1)c1cc2c(cc1O)CCN(C1CCC1)CC2,inactive
